About 3,300 (8.5%) of roughly 39,000 compounds were called active. This is one part of a sample in which actives are shown more often than they occur.
test system: HepG2; assay: cytotoxicity call (relative viability < 0.9); settings: 10 µM

Compound | cytotoxicity call
Cc1ccc(S(=O)(=O)Nc2ccc3c(c2)C(=O)N([C@H](C)CO)C[C@@H](C)[C@@H](CN(C)Cc2ccc(C(F)(F)F)cc2)OCCCC[C@@H](C)O3)cc1 | inactive
C[C@@H]1CN([C@@H](C)CO)C(=O)Cc2cc(NC(=O)Nc3ccc(F)cc3)ccc2O[C@@H]1CN(C)Cc1ccc(C(F)(F)F)cc1 | active
C[C@@H]1CCCCO[C@H](CN(C)Cc2ccc(C(=O)O)cc2)[C@@H](C)CN([C@H](C)CO)C(=O)c2cc(NC(=O)Nc3ccccc3)ccc2O1 | inactive
COC(=O)[C@H](Cc1ccccc1)N1C[C@](C)(OC(C)C)O[C@@H](CCn2cc(COc3ccccc3/C=C(C)/C=C/C(=O)NO)nn2)[C@@H]1/C=C/C1CC1 | inactive
CCC(=O)Nc1cccc([C@@H](CCc2ccc(OC)c(OC)c2)OC(=O)[C@@H]2CCCCN2C(=O)C(=O)C(C)(C)CC)c1 | inactive
CO[C@@H]1[C@H](N(C)C(=O)c2ccccc2)C[C@H]2O[C@]1(C)n1c3ccccc3c3c4c(c5c6ccccc6n2c5c31)C(=O)NC4 | active
CC(=O)NCCOc1ccc(C(=O)O)cc1 | inactive
COC1=C(CC=C(C)C)C(=O)c2ccccc2C1=O | active
CNC[C@@H](O)c1ccc(O)c(O)c1 | inactive
CCS(=O)(=O)N1C[C@]2(CN(Cc3cccc(c3)Cl)[C@H](CO)c3c2c2ccc(cc2n3C)OC)C1 | inactive
Cc1ccc(S(=O)(=O)N(C)C[C@@H]2OCCCC[C@@H](C)Oc3ccc(NC(=O)Nc4ccc(F)cc4)cc3C(=O)N([C@H](C)CO)C[C@H]2C)cc1 | active
Cc1ccc2nc(-c3ccco3)[nH]c2c1 | inactive
COCCN1C[C@H]2[C@H](OC)CCN(S(=O)(=O)c3cn(C)cn3)[C@H]2C1 | inactive
C[C@@H]1CN([C@@H](C)CO)C(=O)c2cc(NC(=O)Nc3cccc4ccccc34)ccc2O[C@@H](C)CCCCO[C@H]1CN(C)C(=O)Nc1cccc2ccccc12 | inactive
COc1cccc(C#Cc2ccc3c(c2)O[C@H](CN(C)C(C)=O)[C@@H](C)CN([C@H](C)CO)S3(=O)=O)c1 | inactive
C[C@H]1CCCCO[C@@H](CN(C)C(=O)Nc2ccc(C(F)(F)F)cc2)[C@@H](C)CN([C@@H](C)CO)C(=O)c2cc(NS(=O)(=O)c3ccccc3)ccc2O1 | active
CC(CO)(CO)NS(=O)(=O)c1ccccc1 | inactive
CCCCCCCCCCCCCCCC[N+](C)(C)C | active
N#Cc1ccc(O)c(O)c1 | active
Cc1nc(CCO)cs1 | inactive
CC(C)NC(=O)N(C)C[C@H]1Oc2ccc(NC(=O)C3CCCCC3)cc2CC(=O)N([C@@H](C)CO)C[C@H]1C | inactive
C[C@@H]1CCCCO[C@H](CN(C)Cc2ccc(C(F)(F)F)cc2)[C@H](C)CN([C@@H](C)CO)C(=O)c2cc(NC(=O)CCCN(C)C)ccc2O1 | active

Compound | cytotoxicity call
C[C@@H]1CCCCO[C@@H](CN(C)S(=O)(=O)c2ccccc2)[C@@H](C)CN([C@@H](C)CO)C(=O)c2cc(NS(=O)(=O)c3cn(C)cn3)ccc2O1 | inactive
C[C@@H]1CCCCO[C@H](CN(C)S(=O)(=O)c2ccc(F)cc2)[C@H](C)CN([C@H](C)CO)C(=O)c2cc(NC(=O)Nc3cccc4ccccc34)ccc2O1 | inactive
C[C@@H]1CCCCO[C@@H](CN(C)C(=O)Nc2cccc3ccccc23)[C@H](C)CN([C@@H](C)CO)C(=O)c2cc(NC(=O)Nc3cccc4ccccc34)ccc2O1 | active
C[C@@H]1CN([C@@H](C)CO)C(=O)c2cccc(NC(=O)CCCCCC(=O)Nc3ccccc3N)c2O[C@H]1CN(C)Cc1ccc(C(F)(F)F)cc1 | inactive
CCCCNc1ccccc1 | inactive
C[C@H]1CN([C@@H](C)CO)S(=O)(=O)c2ccc(-c3ccncc3)cc2O[C@@H]1CN(C)S(=O)(=O)c1ccccc1F | inactive
O=C(Nc1nn[nH]n1)C1CCCCC1 | inactive
C[C@@H]1CN([C@H](C)CO)C(=O)c2cccc(NS(=O)(=O)c3ccc(F)cc3)c2O[C@H]1CN(C)Cc1ccc(-c2ccccc2)cc1 | active
Cc1noc(C)c1S(=O)(=O)N(C)C[C@H]1Oc2ccc(NC(=O)Nc3ccccc3)cc2CC(=O)N([C@H](C)CO)C[C@@H]1C | inactive
Cc1ccc(S(=O)(=O)N(C)C[C@H]2Oc3ccc(NC(=O)Nc4ccc(C(F)(F)F)cc4)cc3CC(=O)N([C@H](C)CO)C[C@H]2C)cc1 | active
O=c1ncc(F)c[nH]1 | inactive
COC(=O)C1=C(C)NC(C)=C(C(=O)OCC(C)C)[C@@H]1c1ccccc1[N+](=O)[O-] | inactive
O=C(C[C@H]1CC[C@H]2[C@@H](COC[C@@H](O)CN2S(=O)(=O)c2ccccc2)O1)NCc1ccc2c(c1)OCO2 | inactive
C[C@@H]1CN([C@H](C)CO)C(=O)c2cc(NC(=O)Cn3cnnn3)ccc2O[C@@H]1CN(C)S(=O)(=O)c1cn(C)cn1 | inactive
O=c1[nH]cnc2c1ncn2C1OC(CO)C(O)C1O (stereo not given) | inactive
C[C@H](CO)N1C[C@H](C)[C@@H](CN(C)Cc2ccc(C(F)(F)F)cc2)Oc2c(NS(=O)(=O)c3ccc(Cl)cc3)cccc2C1=O | inactive
COc1cccc(NC(=O)N(C)C[C@@H]2OCc3ccccc3-c3c(n(C)c4ccccc34)C(=O)N([C@@H](C)CO)C[C@@H]2C)c1 | inactive
COc1ccc([Si](C)(C)[C@@H]2[C@@H](CCn3cc(CCO)nn3)O[C@]3(C(=O)N(C)c4ccccc43)[C@H]2C)cc1 | inactive
C[C@H](CO)N1C[C@H](C)[C@@H](CN(C)C(=O)Cc2ccccc2)OCCCC[C@H](C)Oc2ccc(NC(=O)NC3CCCCC3)cc2C1=O | inactive
C[C@@H]1CN([C@H](C)CO)C(=O)c2cc(NC(=O)c3ccccc3)ccc2O[C@@H](C)CCCCO[C@@H]1CN(C)Cc1ccc(C(F)(F)F)cc1 | inactive
C[C@@H]1CN([C@H](C)CO)C(=O)c2cc(NS(=O)(=O)c3cn(C)cn3)ccc2O[C@@H](C)CCCCO[C@@H]1CN(C)C | inactive
CCOC(=O)[C@H]1CC(C)=NNC1=O | inactive

Compound | cytotoxicity call
N=C(N=C(N)N)Nc1ccccc1 | inactive
C[C@@H]1CN([C@H](C)CO)C(=O)Cc2cc(NC(=O)Cc3ccccc3)ccc2O[C@H]1CN(C)Cc1ccc(-c2ccccc2)cc1 | inactive
C[C@@H]1CN([C@@H](C)CO)C(=O)CCCn2cc(nn2)CO[C@@H]1CN(C)S(=O)(=O)c1ccc(-n2cccn2)cc1 | inactive
CC(C)NC(=O)N(C)C[C@H]1Oc2ccc(NS(=O)(=O)c3ccccc3)cc2C(=O)N([C@@H](C)CO)C[C@@H]1C | inactive
Cc1noc(C)c1S(=O)(=O)N(C)C[C@@H]1OCCCC[C@@H](C)Oc2ccc(NC(=O)Nc3cccc4ccccc34)cc2C(=O)N([C@H](C)CO)C[C@@H]1C | inactive
COCC#Cc1ccc2c(c1)O[C@H](CN(C)S(=O)(=O)c1cccc(F)c1)[C@@H](C)CN([C@H](C)CO)S2(=O)=O | inactive
C[C@@H]1CCCCO[C@@H](CN(C)Cc2ccc3c(c2)OCO3)[C@H](C)CN([C@H](C)CO)C(=O)c2cc(NC(=O)c3ccccc3)ccc2O1 | inactive
CN(C)CCCNC(=O)[C@@H]1c2ccccc2C(=O)N(Cc2cc(C(F)(F)F)cc(C(F)(F)F)c2)[C@H]1c1ccc(CO)cc1 | inactive
CC(C)NC(=O)N(C)C[C@@H]1Oc2ccc(NC(=O)Cn3cnnn3)cc2C(=O)N([C@@H](C)CO)C[C@@H]1C | inactive
C[C@H](CO)N1C[C@H](C)[C@H](CN(C)C(=O)Nc2ccccc2)OCCCC[C@H](C)Oc2ccc(NC(=O)NC3CCCCC3)cc2C1=O | inactive
CCCNCC(O)COc1ccccc1C(=O)CCc1ccccc1.Cl (stereo not given) | active
C[C@@H]1CN([C@@H](C)CO)C(=O)c2cc(NC(=O)CCC(F)(F)F)ccc2O[C@H]1CN(C)C(=O)Nc1ccc(C(F)(F)F)cc1 | inactive
C[C@H](CO)N1C[C@H](C)[C@H](CN(C)S(=O)(=O)c2ccccc2)OCCCC[C@H](C)Oc2ccc(NC(=O)Nc3cccc4ccccc34)cc2C1=O | inactive
C[C@H](CO)N1C[C@H](C)[C@H](CN(C)Cc2ccc(Oc3ccccc3)cc2)Oc2c(NC(=O)Nc3ccc(F)cc3)cccc2C1=O | inactive
C[C@@H]1CCCCO[C@@H](CN(C)C(=O)Nc2ccc3c(c2)OCO3)[C@H](C)CN([C@H](C)CO)C(=O)c2cc(NC(=O)Nc3ccccc3)ccc2O1 | active
C[C@@H]1CN([C@@H](C)CO)C(=O)c2c(c3ccccc3n2C)-c2ccccc2CO[C@H]1CN(C)C(=O)CCC(F)(F)F | inactive
Cc1noc(C)c1NC(=O)N[C@@H]1CC[C@H](CC(=O)NCCCN(C)C)O[C@@H]1CO | inactive
COCCOC(=O)N1C(=O)[C@@]2(c3cc(C#CC4=CCCCC4)ccc31)[C@H](C(=O)NC[C@H](O)c1ccccc1)[C@H]1C(=O)O[C@H](c3ccccc3)[C@H](c3ccccc3)N1[C@@H]2c1ccc(O)cc1 | inactive
Cc1noc(C)c1NC(=O)N(C)C[C@H]1OCCCC[C@H](C)Oc2ccc(NC(=O)C3CCCCC3)cc2C(=O)N([C@H](C)CO)C[C@@H]1C | inactive
C[C@H](CO)N1C[C@H](C)[C@@H](CN(C)S(=O)(=O)c2ccccc2)OCCCC[C@H](C)Oc2ccc(NC(=O)NC3CCCCC3)cc2C1=O | inactive
C[C@H]1CN([C@@H](C)CO)C(=O)Cc2cc(NC(=O)Cn3cnnn3)ccc2O[C@H]1CN(C)Cc1ccc(Oc2ccccc2)cc1 | inactive
